The text below walks through data of PubChem BioAssay AID651640 (Broad Institute, 2012).

Hit rate of the full screen: of about 350,000 compounds, about 6,000 (1.7%) were called active. Roughly 5% stayed inconclusive and do not appear here. Rule as the data show it: active = CPE inhibition above about 20% (passing the limit was not always enough); inconclusive = no clear call, values can overlap the other calls; tested in BHK-21 cells. The list comes from a sample in which actives are over-represented; it also holds similar structures and randomly drawn compounds.

The nature of this experiment: protection of cells from dengue 2 killing – plate reader, single concentration, primary screen (AID 651640).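 Also: 0% = median of neutral control wells and 100% = median of positive control wells.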 The following applies: DENV2-infected cells, cytopathic effect rescue, at 9.99 µM, active compounds read high. (In general: Damage to the host cells serves as the signal in cytopathic effect assays.)
`O=C(c1ccccc1)N1C[C@H]2[C@@H](c3ccccc31)[C@H](CO)N2Cc1ccccc1F`: the CPE inhibition is -4.2% (inactive).
As for `O=C(Nc1ncccc1O)c1ccc(S(=O)(=O)N2CCCC2)cc1`, the CPE inhibition was -6.91% (inactive).
In the case of `O=C(C[C@H]1CC[C@H]2[C@@H](COC[C@@H](O)CN2Cc2nccs2)O1)NCc1ccccc1Cl`, the CPE inhibition is -3.47% (inactive).
`COc1cccc(S(=O)(=O)N(C)C[C@@H]2Oc3cc(C4=CCCCC4)ccc3S(=O)(=O)N([C@H](C)CO)C[C@H]2C)c1`: the CPE inhibition is 2.02% (inactive).
Then `C[C@H]1CN([C@@H](C)CO)C(=O)c2cccc(NS(=O)(=O)c3ccc(F)cc3)c2O[C@@H]1CN(C)Cc1ccncc1`, with 0.612% (inactive); and `O=C(NCC[C@H]1CC[C@@H](NC(=O)C2CC2)[C@H](CO)O1)c1ccc(F)cc1`, with -2.58% (inactive); and `OC[C@H]1[C@@H](c2ccc(/C=C/c3ccccc3)cc2)[C@H]2CN(Cc3cccnc3)CCCCN21`, with 23.8% (active).
In the case of `C[C@H](CO)N1C[C@H](C)[C@@H](CN(C)Cc2cncnc2)Oc2cc(-c3ccccc3)ccc2S1(=O)=O`, the CPE inhibition was -3.98% (inactive).
In the case of `O=C(N[C@H]1CC[C@H](CCn2cc(-c3ccccc3F)nn2)O[C@@H]1CO)c1ccc2c(c1)OCO2`, the CPE inhibition was 6.43% (inactive).
With `C/C=C/c1ccc([C@H]2[C@@H](CO)N[C@@H]2CN(CC)C(=O)CN2CCOCC2)cc1`, the CPE inhibition is -9.22% (inactive).
`CCOC(=O)c1c(NC(=O)CSc2cn(CC)c3ccccc23)sc2c1CCC2`: the CPE inhibition was 5.51% (inactive).
Then `COc1ccc2c3c(n(C)c2c1)[C@@H](CO)N(C)CC31CN(CC2CC2)C1`, with -0.913% (inactive); and `CCO[C@H]1OC(C(=O)O)=C[C@@H](C2CCCCC2)[C@@H]1CCCO`, with 45.4% (active).
For `COc1ccc(NC(=O)Nc2ccc3c(c2)C(=O)N([C@H](C)CO)C[C@@H](C)[C@@H](CN(C)C(=O)NC(C)C)OCCCC[C@H](C)O3)cc1` the value was 4.29% (inactive); for `CC(=O)N[C@H]1CC[C@H](CCNC(=O)C2CC2)O[C@H]1CO`, -5.24% (inactive).
For `COc1cccc(-c2ccc3n(c2=O)C[C@@H]2[C@@H](CO)[C@H](C(=O)NCC4CC4)N(C(=O)NC(C)C)[C@H]32)c1` the value was 13.2% (inactive); for `O=C(c1ccccc1F)N1CC(=O)N2[C@H](CO)[C@H](c3ccc(-c4cccnc4)cc3)[C@H]2C1`, 8.17% (inactive); for `C[C@H]1CN([C@@H](C)CO)S(=O)(=O)c2ccc(-c3ccncc3)cc2O[C@H]1CN(C)S(C)(=O)=O`, 8.89% (inactive).
As to `CCCN(C)C[C@H]1Oc2ncc(-c3ccccc3OC)cc2C(=O)N([C@H](C)CO)C[C@H]1C`, the CPE inhibition is 1.17% (inactive).
For `O=C(NS(=O)(=O)c1cccs1)[C@H]1O[C@@H](n2ccc(=O)[nH]c2=O)[C@H](O)[C@@H]1O` the value was 77.5% (active); for `C[C@@H]1CN([C@H](C)CO)C(=O)c2cccc(NC(=O)Nc3ccc(F)cc3)c2O[C@@H]1CN(C)C(=O)Nc1ccc(C(F)(F)F)cc1`, 2.25% (inactive); for `C[C@@H]1CN([C@H](C)CO)C(=O)c2cc(NC(=O)c3ccncc3)ccc2O[C@H]1CN(C)Cc1ccc(Oc2ccccc2)cc1`, -0.0445% (inactive).
Then `COc1ccc(S(=O)(=O)N2C[C@@H](O)COC[C@H]3O[C@H](CC(=O)N[C@H]4CCN(Cc5ccccc5)C4)CC[C@@H]32)cc1`, with 13.5% (inactive); and `C[C@@H]1CN([C@H](C)CO)C(=O)c2cc(C#CCC3CCCC3)cnc2O[C@H]1CN(C)C(=O)c1cnccn1`, with 4.48% (inactive).
Consider `COc1ccc2c3c(n(C)c2c1)[C@@H](CO)N(C(=O)Nc1ccc(F)cc1)CC31CN(C(=O)NC(C)C)C1`, for which the CPE inhibition was -3.42% (inactive).
On to `COc1ccc(NC(=O)c2cn(-c3ccccc3)nc2SC)cc1`, for which the CPE inhibition was 30.9% (active).
For the compound `O=C(N/N=C/c1ccccn1)c1ccc(S(=O)(=O)N2CCCCCC2)cc1`, the CPE inhibition is 0.844% (inactive).
As to `C[C@H]1CN([C@@H](C)CO)C(=O)c2cccc(NC(=O)C3CCCCC3)c2O[C@H]1CN(C)Cc1ccc(C(F)(F)F)cc1`, the CPE inhibition is 12.9% (inactive).
For `O=C(NC(=S)Nc1ccc(Cl)cc1Cl)C1CC1` the value was 86.2% (active); for `CCN(CC(=O)NCC(=O)Nc1cccc(C)c1C)Cc1ccccc1`, 61.4% (active); for `CN(C)C(=O)C[C@@H]1C[C@@H]2c3cc(NC(=O)NC4CCCCC4)ccc3O[C@@H]2[C@H](CO)O1`, -9.26% (inactive).
Take `COc1ccc(C2CC(c3cccs3)=NN2C(=O)CCC(=O)O)cc1OC` (stereo not drawn): the CPE inhibition was 36.9% (active).
Take `O=C(c1ccccc1F)N1C[C@@H]2[C@H](c3ccccc31)[C@H](CO)N2C(=O)C1CCCC1`: the CPE inhibition is -9.77% (inactive).
In the case of `CCN(CC)S(=O)(=O)c1ccc(OC)c(NC(=O)CCc2c(C)noc2C)c1`, the CPE inhibition is -4.63% (inactive).
Take `COc1cccc(NC(=O)CN(C)C(=O)Cc2ccc(Cl)cc2Cl)c1`: the CPE inhibition is -4.12% (inactive).
For `Cc1cccc(C(=O)O)c1[N+](=O)[O-]` the value was 29.4% (active).
For `COc1ccc(OC)c(/C(C)=N\NC(=O)c2cc3cc(Cl)ccc3n2C)c1`, the CPE inhibition is 69.2% (active).
For `CN1C(=O)c2cc(NC(=O)C3CCCC3)ccc2OC[C@H]2O[C@@H](CC(=O)NCCc3ccncc3)CC[C@H]21` the value was 5.23% (inactive).
For `CNC(=O)C[C@@H]1CC[C@H]2[C@H](COc3ccc(NC(=O)C4CC4)cc3C(=O)N2C)O1` the value was -4.01% (inactive); for `O=C(C[C@@H]1C=C[C@H](NC(=O)CCN2CCCCC2)[C@H](CO)O1)NCc1ccc(Cl)c(Cl)c1`, 0.258% (inactive); for `Cc1nn(Cc2ccccc2)c(C)c1C(=O)NCCN1C(=O)S/C(=C\c2ccc(F)cc2)C1=O`, -3.31% (inactive).
For `COc1ccccc1C(=O)Nc1ccc(Nc2ccccc2)cc1`, the CPE inhibition was 1.78% (inactive).
For the compound `O=C(CN1CCOCC1)N[C@@H]1CC[C@H](CCNS(=O)(=O)c2ccccc2F)O[C@H]1CO`, the CPE inhibition was 28.5% (active).
As for `CCCN1[C@H](C(=O)NC2Cc3ccccc3C2)[C@@H](CO)[C@@H]2Cn3c(cccc3=O)[C@@H]21`, the CPE inhibition was -9.85% (inactive).
For `Cc1nccn1-c1ccc(NC(=O)[C@H]2O[C@@H](n3ccc(=O)[nH]c3=O)[C@H](O)[C@@H]2O)cc1` the value was 1.75% (inactive); for `Cc1nnc(SCC(=O)N2CCOCC2)[nH]c1=O`, 58.6% (active).
With `Cc1ccc(S(=O)(=O)Nc2ccc3c(c2)C(=O)N([C@@H](C)CO)C[C@@H](C)[C@@H](CN(C)Cc2ccncc2)O3)cc1`, the CPE inhibition was 2.98% (inactive).
Regarding `Cc1noc(C)c1S(=O)(=O)N(C)C[C@@H]1OCCCC[C@H](C)Oc2ccc(NC(=O)CCC(F)(F)F)cc2C(=O)N([C@H](C)CO)C[C@H]1C`, the CPE inhibition is 18.7% (inactive).
